# HT1080NT lethal: kills 2HG-producing HT-1080-NT fibrosarcoma cells; HT-1080-NT fibrosarcoma viability, CellTiter-Glo ATP luminescence, 48 h; Potency, µM (highest dose often 46.1 µM), for inactives: at the highest dose activity, negative = less viability, usual class: cytotoxic; actives 1.6% (n = 360,000);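 further: NT is the 2HG producing partner of a matched IDH1 knockdown line; potency means the concentration at half of the fitted maximal effect; 0% = DMSO-treated cells and -100% = media-only wells without cells; nearly all actives have a fitted effect of over 55% in size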
#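 A 48-hour cytotoxicity screen used HT-1080-NT cells plated 2 hours before compound delivery. ATP-based CellTiter-Glo luminescence measured viability, normalized to DMSO and no-cell controls.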
# DT40 TDP1 no CPT: qHTS for Inhibitors of human tyrosyl-DNA phosphodiesterase 1 (TDP1): qHTS in cells in absence of CPT; DT40 Tdp1-/- hTDP1 cells, no CPT, ATP luminescence, 48 h; Potency, µM (doses to about 46.2 µM), inactives show at the top dose activity change, negative = growth inhibition, most hits filed as inhibitors; actives 15% (n = 420,000); AID 686978, 2013; further: potency means the concentration at half of the fitted maximal effect; nearly all actives have a fitted effect of over 55% in size
#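 Chicken DT40 Tdp1-/- cells complemented with human TDP1, screened without camptothecin (DMSO vehicle only), 400 cells/well. Compounds pin-transferred, cells incubated at 37 °C for at least 48 hr. Growth read as ATP-dependent luminescence (CellTiter-Glo, 30 min at RT).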
# DT40 TDP1 CPT: DT40-hTDP1 cell growth loss with CPT; chicken DT40 Tdp1-/-;hTDP1 cells + 20 nM CPT, ATP luminescence, 48 h; Potency, µM (top dose mostly 46.2 µM), for the others: at the highest dose activity change, negative = growth inhibition, hits mostly inhibitors; actives 12% (n = 420,000); AID 686979; further: potency means the concentration at half of the fitted maximal effect; nearly all actives have a fitted effect of over 55% in size
#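 Chicken DT40 Tdp1-/- cells complemented with human TDP1, 400 cells/well, exposed to compounds plus 20 nM camptothecin for at least 48 h at 37 C; viability read as ATP content by CellTiter-Glo luminescence.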
# HT1080 IDH1KD tx: toxicity to HT-1080 IDH1 knockdown cells (counter line); AID 686971; Potency, µM (titrated, usually from 46.1 µM), for inactives: top-dose activity, negative = toxicity, usual class: cytotoxic; HT-1080 IDH1 knockdown viability, ATP luminescence, 48 h; actives 2% (n = 360,000);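 further: potency means the concentration at half of the fitted maximal effect; 0% = DMSO wells and -100% = cell-free medium wells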
#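 Using the IDH1-knockdown HT-1080 line run in the same batch and compound series as the NT line, viability after 48 h at 37 °C was determined by CellTiter-Glo luminescence and expressed as % activity.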
# IL1B secr inh: inhibitors of inflammasome signaling (IL-1 beta secretion). THP-1 LPS/ATP IL-1B secretion, AlphaLISA, 16 h; hits give low values. activity change, % at 57.5 µM. actives 4.7% (n = 360,000). AID 743279; in the data active means activity change below about -50%; inconclusive means mostly about -30% to -49%
#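 THP-1 cells pretreated 1 hr with compounds (up to 57.5 uM final), then stimulated with LPS (250 ng/mL final) plus ATP (1.25 mM final); secreted IL-1B measured by AlphaLISA after 16 hr, decreased signal indicating inhibition.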
# 12-LOX inh: blocks human arachidonate 12S-lipoxygenase; purified 12hLO, xylenol orange hydroperoxide absorbance; Potency, µM (series often up to 108 µM), for the others: top-dose activity change, negative = inhibition, usual class: inhibitors; actives 1.1% (n = 580,000); further: potency means the concentration at half of the fitted maximal effect
# Target sequence (P18054 whole entry, looked up): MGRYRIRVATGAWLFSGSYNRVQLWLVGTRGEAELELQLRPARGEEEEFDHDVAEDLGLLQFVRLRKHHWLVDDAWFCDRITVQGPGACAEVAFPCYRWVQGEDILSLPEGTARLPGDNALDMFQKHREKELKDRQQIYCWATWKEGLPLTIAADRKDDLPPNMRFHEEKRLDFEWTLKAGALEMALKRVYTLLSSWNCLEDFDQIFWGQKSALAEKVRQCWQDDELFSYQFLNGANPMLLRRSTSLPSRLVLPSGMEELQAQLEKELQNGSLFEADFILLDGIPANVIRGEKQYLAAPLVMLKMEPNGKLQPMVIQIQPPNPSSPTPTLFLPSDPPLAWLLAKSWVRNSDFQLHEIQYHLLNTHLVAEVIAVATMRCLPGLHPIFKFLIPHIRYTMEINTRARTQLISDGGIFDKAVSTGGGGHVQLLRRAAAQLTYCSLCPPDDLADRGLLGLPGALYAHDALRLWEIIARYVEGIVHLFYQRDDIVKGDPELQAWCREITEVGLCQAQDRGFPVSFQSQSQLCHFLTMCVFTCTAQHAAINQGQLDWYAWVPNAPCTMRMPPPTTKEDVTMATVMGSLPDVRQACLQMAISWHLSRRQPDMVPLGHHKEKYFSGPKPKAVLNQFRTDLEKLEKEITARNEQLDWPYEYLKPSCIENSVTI
#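 Hydroperoxide product was detected by ferrous iron/xylenol orange as the 573 to 405 nm absorbance ratio. Arachidonic acid at 40 uM (final) was turned over for 30 min at room temperature by 150 nM human 12hLO, pH 7.0 Hepes buffer, after 15 min compound preincubation.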
# * hit, by the source's call; i = inactive; ? = inconclusive; . = no result given; [ ] = another dose, or the depositor's remark. This is one part of a sample in which hits are shown more often than they occur. Unless noted, the call rests on the fitted dose curve; in most records, active means well fitted curve in the direction sought with a large enough effect; inconclusive means small, poorly fitted or top-dose-only effect, or another doubt; inactive means no such curve, though single readings can be large; an effect the other way counts as inactive or inconclusive. Unless noted, on the % scale 0 is the no-effect control and ±100 the full control effect.
SMILES,HT1080NT lethal,DT40 TDP1 no CPT,DT40 TDP1 CPT,HT1080 IDH1KD tx,IL1B secr inh,12-LOX inh
Cc1ccccc1NC(=S)NCc1ccc2[nH]c3c(c2c1)CCCC3,-16%,21µM*,?,-5%,-12,?
CC(C)c1nc(CCN(C)C(=O)c2cn(CCC3CCCCN3)nn2)no1 (stereo not drawn),.,.,.,.,.,40%
NC(=S)NN=C(Cc1ccccc1)Cc1ccccc1,-20%,3.7µM*,5.8µM*,-27%,-13,11µM*
CC(C)NC(=S)N/N=C/c1ccc(C(C)(C)C)cc1,?,10µM*,13µM*,?,-68*,32µM*
Fc1ccc(Cn2cnc3ccccc32)cc1,-11%,-34%,-28%,-11%,-14,0%
CCc1ccccc1NC(=O)c1ccc2c(Cl)c3c(nc2c1)CCCC3,.,.,.,.,.,-21%
COc1ccc(-c2cc(C(=O)N/N=C/c3cc(OC)c(OC)cc3OC)c3ccccc3n2)cc1,-2%,9.2µM*,10µM*,-21%,-7,91%
Cc1cc(-c2ccc(C)c(S(=O)(=O)NCC3CCN(Cc4ccc(F)cc4)CC3)c2)on1,?,?,18µM*,?,-88*,28%
CCC(C(=O)NC1CCCC1)n1c(-c2ccncc2)nc2ccccc21 (stereo not drawn),17%,-8%,18%,1%,-20,31%
Cc1nn(Cc2ccccc2Cl)c(C)c1NC(=O)C1C2CCC(O2)C1C(=O)O (stereo not drawn),-2%,?,-18%,0%,35,-11%
CCOC(=O)COc1ccc2c(C)c(Cc3ccccc3)c(=O)oc2c1C,.,.,.,.,.,-27%
Cc1ccc(Cn2c(C3CCCN3c3nc(-c4ccc(F)cc4)cs3)nc3cc(Cl)c(Cl)cc32)cc1 (stereo not drawn),-2%,-25%,3%,1%,-7,?
CC(=O)N1CCCc2cc(S(=O)(=O)NCc3cccc(C)c3)ccc21,.,21µM*,?,.,.,-1%
CC(C)(C)c1ccc(-n2ncc3c2CCCC3NC(=O)CCCn2cncn2)cc1 (stereo not drawn),0%,?,13µM*,-22%,-12,-7%
COc1ccc(F)cc1C(=O)C1CCCN(Cc2c[nH]c3ccccc23)C1 (stereo not drawn),-28%,4.6µM*,4.1µM*,-30%,?,-16%
Cc1cccc(C(=O)N2CCn3nnc(CCC(=O)NC4CC4)c3C2)c1,.,.,.,.,.,12%
CCOC(=O)c1ccc(NC(=O)Nc2nncs2)cc1,1.2µM*,0.0065µM*,0.018µM*,0.92µM*,29,9%
Cc1ccc(/C=C2\SC(=S)N(C3CCS(=O)(=O)C3)C2=O)cc1 (stereo not drawn),-3%,15µM*,?,6%,-24,-4%
COC(=O)c1ccc(C(=O)OC)c(NC(=O)CN2CCN(c3ccccc3)CC2)c1,16%,-26%,?,4%,29,-8%
COc1ccccc1-c1cnc(C(O)c2ccc(C(C)(C)C)cc2)[nH]1 (stereo not drawn),-7%,18µM*,?,?,-14,-12%
CC(C)CN1C(=O)COC[C@@H]1[C@H](O)c1ccc(NC(=O)COc2ccccc2)cc1,.,.,.,.,.,34%[176 µM]
Cc1cc2nc(C(C)(C)C)c(Cc3ccccc3C(F)(F)F)n2c(C)c1Br,?,?,?,?,47,?
O=C(O)c1ccccc1C(=O)Cc1ccc(I)cc1,.,.,.,.,.,9%
Clc1ccc(COn2c(-c3ccc(Cl)cc3)nc3ccccc32)cc1,-5%,?,?,8%,-26,-28%
CC1(C(=O)OCC(=O)c2ccc(Br)cc2)CC1(Cl)Cl (stereo not drawn),.,.,.,.,.,-39%
SMILES,HT1080NT lethal,DT40 TDP1 no CPT,DT40 TDP1 CPT,HT1080 IDH1KD tx,IL1B secr inh,12-LOX inh
Cc1ccc(NC(=S)N(Cc2cccs2)Cc2cc3cccc(C)c3[nH]c2=O)cc1,-4%,12µM*,21µM*,-14%,-13,-27%
CCCCN(C)CCCNC(=O)c1ccc2c(c1)NC(=O)C(N1CCOCC1)S2 (stereo not drawn),4%,-3%,-2%,5%,-3,i
Cc1ccc(NC(=O)Cn2cc(S(=O)(=O)c3ccc(F)cc3)c(=O)c3cc(F)ccc32)cc1,-1%,-36%,?,-2%,-8,139%
COc1ccc([C@H]2CC(=O)C=C(c3cccc(Cl)c3)C2)cc1OC,6%,?,15µM*,3%,-66*,-14%
Cc1ccc(C)c(N2CCN(C3CCCCC3NS(=O)(=O)c3ccccc3)CC2)c1 (stereo not drawn),9%,4.6µM*,7.3µM*,0%,150,.
Cc1cc(C)cc(-n2c(SCC(=O)Nc3cccc(S(=O)(=O)NC4=NCCCCC4)c3)nc3ccccc3c2=O)c1,?,?,18µM*,9%,-21,-5%
CCOC(=O)[C@]12CCCC=C1N(Cc1ccc(Cl)cc1Cl)C(=O)[C@H](CC(=O)NCCCOC)C2,-15%,16µM*,?,-29%,-14,4%
C/C(=N\NC(=O)CCCNc1ccc(C)cc1)c1ccccn1,-4%,5.2µM*,5.8µM*,?,12,13%
Clc1ccc(N/N=C/c2cccnc2)cc1,?,16µM*,18µM*,?,-62*,?
CCCCNC(=O)C(CC)Sc1nc2ccccc2c(=O)n1CCc1ccc(OC)c(OC)c1 (stereo not drawn),.,8.2µM*,8.2µM*,.,.,?
S=C(NNc1cccc(Cl)c1)NC1CCCCC1,?,?,?,15µM*,-108*,?
CCNC(C(=O)c1c[nH]c2c(CC)cccc12)c1ccccc1 (stereo not drawn),?,?,?,?,-57*,36%
Cc1ccc(-c2nc(C)sc2CC(=O)OCC(=O)Nc2cccc([N+](=O)[O-])c2)cc1,-8%,-28%,-22%,-18%,33,2%
COc1ccc(NC(=O)N2CCCC(c3nc(-c4ccc(C(C)C)cc4)no3)C2)cc1 (stereo not drawn),11µM*,21µM*,?,?,-50*,2%
C=C(C)[C@@H]1CCC2(C(=O)O)CC[C@]3(C)[C@H](CC[C@@H]4[C@@]5(C)CCC(=O)C(C)(C)[C@@H]5CC[C@]43C)[C@@H]12 (stereo partly drawn),9%,3.7µM*,2.9µM*,11%,54,11%
CC(Oc1ccc(-c2ccccc2)c(F)c1)c1ccn(S(=O)(=O)c2ccc(Cl)cc2)n1 (stereo not drawn),-9%,?,15µM*,-4%,-1,7%
Cn1c(C(=O)NCCc2ccccc2)cc2cc(S(=O)(=O)N3CCCCC3)ccc21,.,?,15µM*,.,.,?
CC(C)C(=O)N1CCN(CCNc2cc(=O)oc3ccccc23)CC1,.,.,.,.,.,-22%

# Source: PubChem (National Center for Advancing Translational Sciences (NCATS))
